# From PubChem BioAssay (NCI)
# “And” between values parts separate entries of the source, which are not always exact repeats. Equal entries are not always repeated. About 83,000 compounds went through this panel and 20% of them were active in at least one assay; those are over-represented in the sample as a whole.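 The endpoint reported here, percent growth, reads 100 for growth as untreated, 0 for no net growth and -100 for all cells dead.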 A number with no mark means an inactive call. The source made the active and inactive calls. Rule for the calls: active = growth percent below 10; inactive = the rest.
# System: MDA-MB-468 breast
# Experiment: NCI-60 one-dose screen, 48 h (100 = growth as untreated, 0 = no growth, -100 = all killed)
# Conditions: 10 µM unless noted
row,SMILES,growth
1,CCNC(=O)Oc1ccc(/C(=C(/C)Cc2ccc(OC)cc2)c2ccc(OCCN3CCCCC3)cc2)cc1,42.4%
2,CN(C)CCCNc1nc2ccccc2c2c(=O)c3cc(F)ccc3sc12,-6.97% (active)
3,Cc1cc(OC(=O)c2ccc([N+](=O)[O-])cc2)nc2[nH]c(=O)sc12,100%
4,CN1C(=O)CNC(=O)[C@H](NC(=O)c2nc3ccccc3cc2O)CSSC[C@H]1C(=O)NCCCc1nc2ccccc2cc1O,22.3%
5,O=C(Nc1ccc(Oc2ccc(Nc3nc4ccccc4s3)cc2)cc1)Nc1ccc(Cl)c(C(F)(F)F)c1,4.56% (active)
6,CC(=O)c1nnn(-c2c(C(=O)n3nc(C)cc3C)sc(=S)n2-c2ccccc2)c1C,96.8%
7,CN(C)C/C=C/C(=O)Nc1cc2c(Nc3ccc(F)c(Cl)c3F)ncnc2cc1OCCOC(F)F,-40.8% (active)
8,Nc1ccc(Oc2ccccc2)c(Cl)c1,92.1%
9,CC(=O)Nc1ccc(S(N)(=O)=O)cc1,100% and 97.2%
10,O=C(NC1CC1)c1ccc(-c2nc3ccc4[nH]ncc4c3c3c2CCCC3)cc1,8.81% (active)
11,O=S(=O)(NCCNc1nccc(-c2c(-c3ccccc3)nc3sccn23)n1)c1ccc(O)cc1,19.9%
12,Cc1ccc(OCCOCCOCCOc2ccc(C)n(O)c2=S)c(=S)n1O,12.1%
13,CN(O)c1nc(N(C)O)nc(N2CCOCC2)n1,-6.58% (active)
14,CCOc1ccc(/C=C\C(=O)O)cc1,121%
15,CCCCNC(=O)Oc1ccc(/C(=C(\C)c2ccc(OC)cc2)c2ccc(OCCN3CCCCC3)cc2)cc1,64.4%
16,CC(C)=CCC[C@](C)(O)[C@H]1CC[C@]2(C)[C@@H]1CC[C@@H]1[C@@]3(C)C/C(=C/c4ccco4)C(=O)C(C)(C)[C@@H]3CC[C@]12C,111%
17,S=C=Nc1ccc(N2CCOCC2)cc1,87%
18,CCCCCn1c(=N)n(CC(O)COc2cccc(C)c2)c2ccccc21 (stereo not given),-3.97% (active)
19,C=C(CBr)[C@@H]1CC[C@]2(C(=O)O)CC[C@]3(C)[C@H](CC[C@@H]4[C@@]5(C)CCC(=O)C(C)(C)[C@@H]5CC[C@]43C)[C@@H]12,40.3%
20,C=CCN=C1NC(=O)/C(=C/c2cc(C(C)(C)C)c(O)c(C(C)(C)C)c2)S1,43.4%

row,SMILES,growth
1,COc1cc(-c2ncn(/C=C\C(=O)OC(C)C)n2)cc(C(F)(F)F)c1,-40.6% (active)
2,COc1ccc(NC2=CC(=O)C(C)=C(C)C2=O)cc1,57%
3,O=C1c2c(c3c4ccc(Br)cc4oc3c3[nH]c4ccccc4c23)C(=O)N1CCO,46.5%
4,O=C(OCc1ccc2c(Br)cc(Br)c(O)c2n1)c1cc2ccccc2[nH]1,-73.2% (active)
5,CCOC(=O)c1cnc2ccc(OC)cc2c1Nc1cccc(S(=O)(=O)NC)c1,113%
6,CC(=O)C1=C(O)C=C2Oc3c(C(=O)/C=C/c4cc(C(F)(F)F)cc(C(F)(F)F)c4)c(O)c(C)c(O)c3[C@]2(C)C1=O,-69.3% (active)
7,CN1/C(=C\C(I)C(I)C2=[N+](C)c3ccccc3C2(C)C)C(C)(C)c2ccccc21 (stereo not given),-17.6% (active)
8,O=C(CCc1nnc(CN(c2ccccc2)c2ccccc2)o1)c1nc2ccccc2[nH]1,89.1%
9,CCN(CC)CCCNc1nc2ccccc2c2c(=O)c3cc(Cl)ccc3sc12,54.5%
10,Clc1cc2c(c(CSc3nc4ccccc4n4cccc34)c1)OCOC2,-1.64% (active)
11,CCN(C)CCCOc1ccc(/C(=C(\C)Cc2cccc(OC)c2)c2ccc(OC(C)=O)cc2)cc1,101%
12,NC(=O)C(=Cc1ccc(Cl)cc1)C(N)=O,3.1% (active)
13,COc1cc(-c2nc3sccn3c2-c2ccnc(NCCNS(=O)(=O)c3ccc(Cl)cc3)n2)ccc1F,29.7%
14,C=C1c2c(C)nn(-c3ccc(NC(C)=O)cc3)c2N(C)C23CC1C1(C)c4c(C)nn(-c5ccc(NC(C)=O)cc5)c4N(C)C(C)(CC12)C3 (stereo not given),14.5%
15,C=C(C)[C@@H]1CC[C@]2(C(=O)OCCCC[P+](c3ccccc3)(c3ccccc3)c3ccccc3)CC[C@]3(C)[C@H](CC[C@@H]4[C@@]5(C)CC[C@H](OC(=O)C(Cl)Cl)C(C)(C)[C@@H]5CC[C@]43C)[C@@H]12,-61.7% (active)
16,N=c1c(S(=O)(=O)c2ccccc2)cc2c(=O)n3ccccc3nc2n1C1CCCC1,88.1%
17,CC1=CC(=Nc2ccc(N(C)C)cc2)C=C(C)C1=O,15%
18,CC(=O)OCC1OC(OCC2OC(OC(C)=O)C(OC(C)=O)C(OC(C)=O)C2OC(C)=O)C(OC(C)=O)C(OC(C)=O)C1OC(C)=O (stereo not given),81.3%
19,COc1ccc(Nc2ncc(I)c(NCCCNC(=O)C3CCC3)n2)cc1,-14.9% (active)
20,Cc1cnc(C=O)c2cccc([N+](=O)[O-])c12,89.7%
